# HP1b binding inh: blocks HP1-beta chromodomain binding to methylated histone tails; AID 540317; P83916; actives 0.56% (n = 390,000); AlphaScreen HP1-beta / biotin-H3K9me3 peptide binding; Potency, µM (doses to about 114 µM), for the others: top-dose activity change, negative = inhibition, actives largely listed as inhibitors; note: nearly all actives have a fitted effect of over 70% in size
#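 Compound inhibition of the preformed complex between 50 nM HP1-beta and 50 nM biotinylated H3K9me3 peptide was read by AlphaScreen. Buffer was PBS pH 7.4 with 0.01% Tween-20. Incubations ran 30 min at room temperature, with 10 ug/mL donor/acceptor beads.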
# L3MBTL1 inh: inhibitors of human L3MBTL1 | actives 0.66% (n = 230,000) | Q9Y468 | AlphaScreen L3MBTL1–H3K9me1 peptide binding | Potency, µM (series often up to 57.1 µM), inactives show top-dose activity, negative = inhibition, actives largely listed as inhibitors; note: % is set by controls: 0 for no effect and ±100 for the full control effect; nearly all actives have a fitted effect of over 60% in size
#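 Displacement of a biotinylated histone H3(1-15) peptide monomethylated at Lys9 (75 nM) from L3MBTL1 (50 nM) was measured by AlphaScreen after a 30 min room-temperature compound incubation; cefsulodin titration served as intraplate control.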
# JMJD2A Tudor: inhibitors of human JMJD2A Tudor domain; AlphaScreen JMJD2A-Tudor / H3K4me3 peptide binding; Potency, µM (top dose mostly 114 µM), for inactives: at the highest dose activity change, negative = inhibition, hits mostly inhibitors; actives 4.4% (n = 390,000); AID 504339; note: % is set by controls: 0 for no effect and ±100 for the full control effect; nearly all actives have a fitted effect of over 50% in size
# Sfp PPTase inh: blocks B. subtilis Sfp PPTase activity; Q9F4F7; Biochemical Sfp PPTase activity, qHTS; Potency, µM, for the others: largest response in the series, negative = inhibition, hits mostly inhibitors; actives 3.5% (n = 310,000);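 note: the enzyme is Sfp with the accession as filed and its product quenches rhodamine fluorescence; 0% = enzyme reaction without inhibitor and -100% = no enzyme wells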
#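 Compounds were incubated with enzyme (final 15 nM) for 15 min at room temperature before substrate addition started the reaction. Fluorescence at 525 nm excitation, 598 nm emission was recorded immediately and after 30 minutes.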
# G9a block: G9a (human) methyltransferase inhibition. G9a H3K9 monomethylation, AlphaScreen, 2 h. Potency, µM (series often up to 102 µM), inactives show top-dose activity, negative = inhibition, hits mostly inhibitors. actives 8.8% (n = 350,000). AID 504332; note: % is set by controls: 0 for no effect and ±100 for the full control effect; nearly all actives have a fitted effect of over 75% in size
#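 AlphaScreen read-out: biotin-H3K9 peptide (500 nM) methylation by 20 nM enzyme with 20 uM SAM, 2 h at room temperature after 15 min compound preincubation; anti-monomethyl H3K9 antibody plus donor/acceptor beads, 10 min dark.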
# BAZ2B block: inhibitors of human BAZ2B bromodomain | Potency, µM (doses to about 114 µM), for inactives: at the top dose activity change, negative = inhibition, actives largely listed as inhibitors | AlphaScreen BAZ2B-H3K14Ac peptide displacement | actives 4.4% (n = 360,000); note: % is set by controls: 0 for no effect and ±100 for the full control effect; nearly all actives have a fitted effect of over 60% in size
#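 Compounds, titrated to a top concentration of 110 uM, were incubated 30 min at room temperature with preformed BAZ2B/acetyl-K14 H3 peptide complex (50 nM each). Proximity signal was measured by AlphaScreen after 20 min with beads.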
# Starred values were filed as active, the others as inactive; ? = inconclusive; . = not tested or not shown; [ ] = another dose, or the depositor's remark. A selection: hits, their analogues and other compounds. The true share with any hit is near 12%. Calls come from the whole dose curve; as a rule, active = well fitted curve in the direction sought with a large enough effect; inconclusive = small, poorly fitted or top-dose-only effect, or another doubt; inactive = no such curve, though single readings can be large; an effect the other way counts as inactive or inconclusive. Potency is the fitted concentration of half-maximal effect.
SMILES,HP1b binding inh,L3MBTL1 inh,JMJD2A Tudor,Sfp PPTase inh,G9a block,BAZ2B block
COc1ccc(OC)c(NC(=O)CCN2CCN(c3ccccc3F)CC2)c1,-4%,.,-24%,?,?,?
CCCNC(=S)N1CCN(C)CC1,?,1%,8.9µM*,-23%,10µM*,40µM*
COc1ccccc1N1CCN(CC(O)COc2ccc3c(c2)CCC3)CC1 (stereo not drawn),-10%,-2%,?,-2%,?,?
O=C(CCSCCC(=O)NCc1ccco1)NCc1ccco1,?,?,20µM*,16µM*,?,56µM*
O=C(OCC(=O)N1CCc2ccccc21)c1cncc(Br)c1,10%,20%,-10%,-11%,7%,.
CCn1c([N+](=O)[O-])nc2c1c(=O)[nH]c(=O)n2C,-3%,20%,-32%,-5%,40µM*,-15%
COc1ccc(-c2cc(C(F)F)nc(-n3nc(C)cc3C)n2)cc1,48%,12%,2%,50µM*,2%[12.7 µM],-1%
O=C(Nc1nnc(-c2ccccn2)o1)c1cccc(Cl)c1,27%,.,-28%,6%,-6%,.
OCc1ccc(O)c2ncccc12,21%,18µM*,40µM*,-1%,1%[0.501 µM],1.4µM*
O=C(O)CN1C(=O)/C(=C/c2ccsc2)SC1=S,23%,6%,-12%,?,32µM*,79µM*
COc1cc(/C=N/NC(=O)c2cc3ccccc3cc2O)ccc1OCCN1CCCCC1,-12%,-10%,?,40µM*,-10%[59 µM],-16%
COC(=O)c1ccc(Nc2nnc(-c3ccc(C)c(S(=O)(=O)N4CCN(C)CC4)c3)c3ccccc23)cc1,23%,.,-33%,.,?,-26%
CC1CCCN(S(=O)(=O)c2ccc(S(=O)(=O)NC(C)c3cccs3)cc2)C1 (stereo not drawn),-4%,.,-19%,28%,40µM*,0%
O=C(O)c1ccc(N=NN2CCCCC2)cc1,24%,-21%,0%,3%,35µM*,?
O=C(CSc1nnc(-c2ccncc2)n1Cc1ccco1)c1ccc(Cl)cc1,8%,-4%,?,22µM*,?,?
COC(=O)[C@@]1(Cc2ccc(F)cc2)[C@@H]2C(=CC(=O)[C@H]2CC(=O)C(=O)N(C)C)CN1C(=O)c1ccccc1,.,.,.,15%,.,.
CC(C)CC1NC(C(=O)O)Cc2c1[nH]c1ccccc21 (stereo not drawn),17%,.,?,14%,.,-10%
CCOC(=O)c1c(-c2ccccc2)csc1NC(=O)CSc1ccccc1,52%,68%,38%,-8%,29%[59 µM],45%
CCOc1cc(/C=C2\SC(N)=NC2=O)ccc1O,23%,-13%,-7%,?,56µM*,-11%
CCc1nccn1S(=O)(=O)c1ccccc1[N+](=O)[O-],36%,-3%,-16%,11%,1%,-38%
Cc1cc(/C=C2\SC(=O)NC2=O)c(C)n1-c1ccc(N(C)C)cc1,2%,-1%,-16%,17%,14%,6%
Cc1cccc(N=C2NC(=O)/C(=C/c3cccs3)S2)c1,-2%,22%,-30%,1%,2%[59 µM],-4%
CCCOc1cccc(C2C(C(=O)c3cccs3)=C(O)C(=O)N2CCN2CCOCC2)c1 (stereo not drawn),24%,.,-1%,-7%,79µM*,?
CCOc1[nH]n(-c2ccccc2)c(=O)c1C=Nc1ccc(Cl)cc1,-31%,5%,?,11%,-44%[12.7 µM],?
C=CCOc1cccc(C(=O)/C=C2/C(=O)Nc3ccccc32)c1,-5%,.,?,56µM*,?,?
O=C(c1cc(Br)ccc1O)N1CCN(S(=O)(=O)Cc2ccccc2)CC1,23%,1%,-2%,.,1%[12.7 µM],6%

# Source: PubChem BioAssay
